IL1B secr inh: inflammasome signaling inhibition, IL-1 beta readout | THP-1 LPS/ATP IL-1B secretion, AlphaLISA, 16 h; active compounds read low | activity change, % at 57.5 µM | 360,000 compounds, 4.7% hits | AID 743279; in the data active means activity change below about -50%; inconclusive means mostly about -30% to -49%
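THP-1 cells pretreated 1 hr with compounds (up to 57.5 uM final), then stimulated with LPS (250 ng/mL final) plus ATP (1.25 mM final); secreted IL-1B measured by AlphaLISA after 16 hr, decreased signal indicating inhibition.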
DT40 TDP1 CPT: growth inhibition of DT40 Tdp1-/-;hTDP1 cells with camptothecin (screen for TDP1 inhibitors); chicken DT40 Tdp1-/-;hTDP1 cells + 20 nM CPT, ATP luminescence, 48 h; Potency, µM (highest dose often 46.2 µM), inactives show top-dose activity change, negative = growth inhibition, usual class: inhibitors; 420,000 compounds, 12% hits; further: potency means the concentration at half of the fitted maximal effect; nearly all actives have a fitted effect of over 55% in size
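Cell growth measured by CellTiter-Glo luminescence after a minimum 48 h, 37 C compound exposure with 20 nM CPT in Tdp1-knockout DT40 cells stably expressing hTDP1, seeded 400/well; qHTS titration format.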
RORg inh: ROR gamma (mouse) transcription inhibition. Drosophila S2 Gal4-RORgamma UAS-luciferase reporter, 20 h. P51450. 310,000 compounds, 5.4% hits. Potency, µM (titrated, usually from 53.6 µM), for inactives: at the highest dose activity change, negative = inhibition, most hits filed as inhibitors; further: potency means the concentration at half of the fitted maximal effect; nearly all actives have a fitted effect of over 60% in size
Target sequence (P51450 whole entry, looked up, the tested form may be a part): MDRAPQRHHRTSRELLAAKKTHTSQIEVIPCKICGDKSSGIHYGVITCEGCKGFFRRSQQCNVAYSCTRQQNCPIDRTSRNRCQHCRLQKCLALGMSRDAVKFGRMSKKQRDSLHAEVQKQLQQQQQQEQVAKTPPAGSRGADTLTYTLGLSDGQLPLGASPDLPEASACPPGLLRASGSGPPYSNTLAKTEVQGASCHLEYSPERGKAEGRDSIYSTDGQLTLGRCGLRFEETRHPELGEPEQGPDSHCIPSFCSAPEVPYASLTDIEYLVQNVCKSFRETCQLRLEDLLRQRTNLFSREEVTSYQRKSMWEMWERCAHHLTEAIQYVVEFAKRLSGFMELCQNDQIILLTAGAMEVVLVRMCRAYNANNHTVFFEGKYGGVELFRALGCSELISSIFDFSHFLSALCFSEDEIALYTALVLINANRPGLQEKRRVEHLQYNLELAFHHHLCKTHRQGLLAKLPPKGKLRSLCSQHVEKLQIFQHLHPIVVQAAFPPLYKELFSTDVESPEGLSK
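Schneider cells (Drosophila), stable Gal4 DBD–ROR gamma + UAS-luc; 1 hr cmpd preincubation; Cu2+ induction 700 uM final; 20 hr ambient; luminescence.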
ELG1 repair inh: blocks ELG1-dependent DNA repair in HEK293T cells; HEK293T ELG1-luciferase reporter, luminescence, 16 h; DNA damage induced by 5-fluorouridine; Potency, µM (doses to about 46.1 µM), for inactives: at the top dose activity change, negative = inhibition, actives largely listed as inhibitors; 330,000 compounds, 2.3% hits; AID 504467; further: potency means the concentration at half of the fitted maximal effect; nearly all actives have a fitted effect of over 55% in size
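Cells (2,000 per well) received 5-fluorouridine plus test compound or DMSO and were incubated 16 hr at 37 °C, 5% CO2. Luciferase activity was read by luminescence 30 min after ONE-Glo addition; signal suppression marked inhibition of damage-induced ELG1 function.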
VP16 counter: inhibits Gal4-VP16 luciferase reporter, ROR gamma counter-screen. Drosophila S2 Gal4-VP16 UAS-luciferase, luminescence, 20 h. Potency, µM (titrated, usually from 53.6 µM), for the others: at the highest dose activity, negative = inhibition, most hits filed as inhibitors. 310,000 compounds, 3.5% hits;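 further: Gal4-VP16 expression switched on by copper sulfate through the metallothionein promoter; potency means the concentration at half of the fitted maximal effect; nearly all actives have a fitted effect of over 50% in size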
TDP1 cell noCPT: qHTS for Inhibitors of human tyrosyl-DNA phosphodiesterase 1 (TDP1): qHTS in cells in absence of CPT | DT40 Tdp1-/- hTDP1 cells, no CPT, ATP luminescence, 48 h | Potency, µM (highest dose often 46.2 µM), for inactives: at the top dose activity change, negative = growth inhibition, hits mostly inhibitors | 420,000 compounds, 15% hits | AID 686978, 2013; further: potency means the concentration at half of the fitted maximal effect; nearly all actives have a fitted effect of over 55% in size
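Compound effects on proliferation are scored in DT40 Tdp1-/-;hTDP1 cells in the absence of CPT. ATP levels (CellTiter-Glo luminescence) are recorded after a ≥48 hr, 37 °C incubation.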
* marks the source's active call; other numbers are inactive results; ? = inconclusive; . = no result shown; [ ] = remark or other dose. Only some compounds are listed: those with a hit (about 21% of all), similar ones and a draw of the others. Unless noted, the call rests on the fitted dose curve; in most records, active means well fitted curve in the direction sought with a large enough effect; inconclusive means small, poorly fitted or top-dose-only effect, or another doubt; inactive means no such curve, though single readings can be large; an effect the other way counts as inactive or inconclusive. On the % scale 0 is the no-effect control and ±100 the full control effect.

SMILES | IL1B secr inh | DT40 TDP1 CPT | RORg inh | ELG1 repair inh | VP16 counter | TDP1 cell noCPT
COc1ccc(-c2cc3c(=O)n(CC(=O)NCc4ccc(C)cc4)ncn3n2)cc1 | 17 | 7.3µM* | -16% | ? | 6% | 6.5µM*
CC(C)C[C@@H](CN1C(=O)C(=O)NC[C@@H]1CC(C)C)NC(=O)Cc1ccccc1 | -4 | -9% | . | ? | . | -15%
Nc1ccc2nc(-c3ccc(O)cc3)sc2c1 | . | 21µM* | . | . | . | 21µM*
O=C(COC(=O)c1ccc(OC(F)F)cc1)Nc1cccc(S(=O)(=O)NC2=NCCC2)c1 | 15 | -15% | . | -8% | . | 3%
COc1ccc(Cl)cc1-c1cc(C(=O)Nc2ccccc2)[nH]n1 | -22 | ? | . | . | . | ?
CCn1c2ccccc2c2cc(CN3CCOc4ccc(C(O)c5cccnc5)cc4C3)ccc21 (stereo not drawn) | . | ? | . | . | . | 26µM*
COc1ccc(C(=O)O)cc1Nc1nc2ccc(C)cc2n2cnnc12 | . | -25% | . | . | . | ?
COCCN1C(=O)CCC1(C)c1nnnn1-c1ccc2ccccc2c1 (stereo not drawn) | 47 | 13% | . | . | . | 6%
COc1ccc(C)cc1NC(=O)Cn1c(=O)nc(-c2ccccc2F)c2cc(Cl)ccc21 | . | -5% | . | . | . | -1%
CN(Cc1ccccc1)C(=O)CSc1nc(-c2ccc(F)cc2)cc(C(F)(F)F)n1 | . | 21µM* | . | . | . | 15µM*
COC(=O)c1cc2c(ccn2-c2ccc(F)cc2)n1CC(=O)C(C)(C)C | -11 | ? | 15% | ? | -13% | ?
CCC[C@@H](CN1CCC[C@H]1CN1C(N)=NC[C@H]1CC(C)C)N1C[C@@H](Cc2ccccc2)N(CCCC2CCCC2)C1=N | -66* | 10µM* | . | 8% | . | 12µM*
CCc1ccc(N2C(=O)c3sc4nnc(-c5ccccc5)c(=O)n4c3C2=O)cc1 | 38 | 12µM* | 17% | -11% | -1% | 13µM*
COC(=O)CC1COc2ccccc2N1S(=O)(=O)c1ccc(Br)cc1 (stereo not drawn) | 17 | ? | 14% | -17% | -1% | ?
CCCCn1c(NCc2ccccn2)nc2ccccc21 | -4 | ? | 7.1µM* | 13% | 13µM* | -29%
CCN(CC)CC#CCC(O)(c1ccccc1)C1CCCCC1 (stereo not drawn) | ? | ? | 20% | ? | 28% | ?
O=C(O)[C@H]1O[C@@H](Oc2ccc3ccc(=O)oc3c2)[C@H](O)[C@@H](O)[C@@H]1O | . | . | 0% | . | 4% | .
Cc1ccc(S(=O)(=O)c2nc(-c3ccc(F)cc3)oc2N2CCOCC2)cc1 | -18 | 0% | -2% | 17% | 1% | 0%
Cn1c(=O)c2c(SCC(=O)Nc3ccccc3F)nc(C3CC3)nc2n(C)c1=O | 0 | ? | 3% | 0% | -1% | ?
COc1cc(N[C@@H](C)CCCN)c2ncccc2c1 | . | . | -5%[2.98 µM] | . | 0%[17 µM] | .
CN1C(=O)S/C(=C/c2cccnc2)C1=O | -3 | ? | -14% | 18% | -8% | -27%
CC(C)[C@H](NC(=O)OCc1ccccc1)C(=O)OCC(=O)N1C(C)CCCC1C (stereo partly drawn) | 12 | -3% | . | . | . | -30%
COC(=O)C1[C@H]2C(=O)N(Cc3cccs3)C[C@]23C=C[C@H]1O3 (stereo partly drawn) | -8 | 11% | -13% | 2% | -7% | -9%
Cc1onc(-c2ccccc2)c1C(=O)N1CCN(c2ccc([N+](=O)[O-])cc2)CC1 | -2 | ? | . | . | . | 21µM*
COc1ccc(C(=O)N/N=C/c2ccc(OC)c(COc3ccccc3)c2)cc1 | ? | ? | 27% | 12% | 27% | ?
SMILES | IL1B secr inh | DT40 TDP1 CPT | RORg inh | ELG1 repair inh | VP16 counter | TDP1 cell noCPT
O=C1CN(C(=O)COc2cccc(F)c2)c2ccccc2N1 | . | . | 16% | ? | -8% | .
CCOC(=O)N1CCN(C(=O)c2cc3c(=O)[nH]c4ccccc4c3s2)CC1 | -16 | ? | 1% | ? | -4% | 16µM*
O=S(=O)(Nc1nc2ccccc2nc1N1CCN(CCO)CC1)c1cc(F)ccc1F | 13 | 23µM* | . | 11% | . | 21%
NCCc1nc(-c2ccccc2)cs1 | -52* | 4% | -14% | 20% | 3% | -23%
Cc1ccc(CNC(=O)C2CCN(S(=O)(=O)c3ccc4c(c3)CCCN4C(=O)C3CCC3)CC2)cc1 | . | 21µM* | . | . | . | 7.3µM*
CC(C)OCCCn1c(=S)[nH]c2cc3c(cc2c1=O)OCO3 | 20 | -20% | 4µM* | 0% | 6.3µM* | -27%
CCOc1cc(N2CCOCC2)c(OCC)cc1NC(=O)COc1cccc(CC)c1 | 15 | 18µM* | . | 23µM* | . | 8.2µM*
Cc1cccc(C)c1NC(=S)N=Nc1c(O)n(C)c2ccc(S(=O)(=O)N3CCOCC3)cc12 | 2 | 2.6µM* | 1.3µM* | ? | 4.5µM* | 4.1µM*
CCc1ccc(CCC(=O)N2CCN(S(=O)(=O)c3ccc(Br)cc3)CC2)cc1 | -7 | ? | . | . | . | 18µM*
C/C(=N\Nc1ccc(S(N)(=O)=O)cc1[N+](=O)[O-])c1cccnc1 | 2 | 10% | -14% | 0% | 1% | -22%
COc1cccc2c(=O)cc(C)n(CC(=O)Nc3cccc(C)c3)c12 | 8 | ? | ? | ? | 11µM* | 18µM*
Cc1ccc(OCCNC(=O)c2cccc(S(=O)(=O)NCc3ccccc3)c2)cc1 | 13 | 4.1µM* | . | ? | . | 4.6µM*
Cc1ccc(-n2c(=O)c3c(cnn3C)n(Cc3ccccc3F)c2=O)cc1 | . | 18µM* | . | . | . | -29%
C/C=C/c1cccc(-c2nc(C(=O)NC3Cc4ccccc4C3)cc3c2[C@@H](CCO)N(C(C)=O)C3)c1 | -57* | 15µM* | . | . | . | ?
CCOC(=O)CC(CC(C)=O)C(=O)OCC (stereo not drawn) | . | . | 16% | . | 1% | .
Cc1cc(C)cc(NC(=O)c2cn3c4c(ccc(Cl)c4c2=O)OC(C)C3)c1 (stereo not drawn) | . | -1% | . | . | . | -4%
CC(C)OC(=O)CSc1nc(N)c(C#N)c(-c2cccs2)c1C#N | 23 | ? | 10% | ? | -13% | ?

Bioassay records from PubChem.
